# Source: PubChem BioAssay AID1159580 (chemical genetic matrix, 2015)
# Where “and” joins values, the source holds several entries; their conditions need not be identical. Equal values may be shown once. Among all 5,500 compounds or so, about 2,000 (36%) were called active. Another 18% or so got no clear call; they are omitted. Some of the results follow. Unmarked numbers belong to inactive results. Cut-off read from the data, not from the text of the source: active = normalized growth mostly below about 0.91 (no sharp cut-off); inconclusive = no clear call, values can overlap the other calls; inactive = mostly above about 0.92.
# Test: chemical genetic growth profiling, strain panel (AID 1159580);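 note: tested at 20 µM; growth read once vehicle control cultures reached saturation at 30 °C; 1 = growth at the plate median or of vehicle wells; lower values mean less growth of the strain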
# Conditions: S. cerevisiae deletion strains, growth OD
smiles,measurement,setting,value
COc1cc(O)c(C(=O)O)c(O)c1,normalized growth,"locus YAL013W, strain DEP1, active compounds read low",1
same,normalized growth,"locus YAL021C, strain ccr4, active compounds read low",0.992
same,normalized growth,"locus YAL026C, strain drs2, active compounds read low",0.995
same,normalized growth,"locus YAL030W, strain snc1, active compounds read low",0.99
same,normalized growth,"locus YBL061C, strain skt5, active compounds read low",1
same,normalized growth,"locus YBR009C, strain hhf1, active compounds read low",1
same,normalized growth,"locus YBR021W, strain FUR4, active compounds read low",1.02
same,normalized growth,"locus YBR023C, strain chs3, active compounds read low",0.998
same,normalized growth,"locus YBR171W, strain sec66, active compounds read low",0.971
same,normalized growth,"locus YBR229C, strain ROT2, active compounds read low",0.995
same,normalized growth,"locus YBR231C, strain swc5, active compounds read low",1
same,normalized growth,"locus YBR279W, strain paf1, active compounds read low",0.998
same,normalized growth,"locus YCL011C, strain gbp2, active compounds read low",0.988
same,normalized growth,"locus YCL016C, strain dcc1, active compounds read low",0.991
same,normalized growth,"locus YCL029C, strain bik1, active compounds read low",1.01
same,normalized growth,"locus YCL061C, strain MRC1, active compounds read low",0.979
same,normalized growth,"locus YCL069W, strain vba3, active compounds read low",0.99
same,normalized growth,"locus YCR088W, strain abp1, active compounds read low",0.984
same,normalized growth,"locus YDL005C, strain med2, active compounds read low",0.976
same,normalized growth,"locus YDL035C, strain GPR1, active compounds read low",1.02
same,normalized growth,"locus YDL040C, strain nat1, active compounds read low",0.999
same,normalized growth,"locus YDL074C, strain BRE1, active compounds read low",1.02
same,normalized growth,"locus YDL101C, strain DUN1, active compounds read low",1
same,normalized growth,"locus YDL134C, strain PPH21, active compounds read low",1
same,normalized growth,"locus YDL185W, strain tfp1, active compounds read low",0.949
same,normalized growth,"locus YDL192W, strain arf1, active compounds read low",1.02
same,normalized growth,"locus YDR001C, strain nth1, active compounds read low",0.98
same,normalized growth,"locus YDR069C, strain doa4, active compounds read low",1.01
same,normalized growth,"locus YDR101C, strain arx1, active compounds read low",1.01
same,normalized growth,"locus YDR137W, strain rgp1, active compounds read low",0.974
same,normalized growth,"locus YDR150W, strain NUM1, active compounds read low",1
same,normalized growth,"locus YDR159W, strain sac3, active compounds read low",1.01
same,normalized growth,"locus YDR162C, strain NBP2, active compounds read low",1.01
same,normalized growth,"locus YDR195W, strain ref2",0.987
same,normalized growth,"locus YDR297W, strain sur2, active compounds read low",1
same,normalized growth,"locus YDR318W, strain mcm21, active compounds read low",1.02
same,normalized growth,"locus YDR334W, strain swr1, active compounds read low",0.999
same,normalized growth,"locus YDR335W, strain msn5, active compounds read low",0.992
same,normalized growth,"locus YDR388W, active compounds read low",1
same,normalized growth,"locus YDR392W, strain spt3, active compounds read low",1.01
same,normalized growth,"locus YDR502C, strain sam2, active compounds read low",0.998
same,normalized growth,"locus YEL003W, strain gim4, active compounds read low",1
same,normalized growth,"locus YEL037C, strain rad23, active compounds read low",0.985
same,normalized growth,"locus YEL061C, strain CIN8 (second series), active compounds read low",0.981
same,normalized growth,"locus YEL061C, strain CIN8, active compounds read low",1
same,normalized growth,"locus YER015W, strain faa2, active compounds read low",0.99
same,normalized growth,"locus YER016W, strain bim1, active compounds read low",0.989
same,normalized growth,"locus YER110C, active compounds read low",1.02
same,normalized growth,"locus YER111C, strain swi4, active compounds read low",0.987
same,normalized growth,"locus YER155C, strain BEM2 (second series), active compounds read low",0.978
same,normalized growth,"locus YER155C, strain BEM2, active compounds read low",0.987
same,normalized growth,"locus YER167W, strain BCK2, active compounds read low",1.03
same,normalized growth,"locus YFR010W, strain ubp6, active compounds read low",1.01
same,normalized growth,"locus YGL078C, strain dbp3, active compounds read low",0.973
same,normalized growth,"locus YGL086W, strain mad1, active compounds read low",1.01
same,normalized growth,"locus YGL167C, strain pmr1, active compounds read low",0.989
same,normalized growth,"locus YGL173C, strain kem1, active compounds read low",0.997
same,normalized growth,"locus YGL227W, strain vid30, active compounds read low",0.982
same,normalized growth,"locus YGL240W, strain doc1, active compounds read low",0.995
same,normalized growth,"locus YGL248W, strain PDE1, active compounds read low",1.01
same,normalized growth,"locus YGL253W, strain hxk2, active compounds read low",0.979
same,normalized growth,"locus YGR078C, strain PAC10, active compounds read low",1.01
same,normalized growth,"locus YGR135W, strain pre9, active compounds read low",1.01
same,normalized growth,"locus YGR229C, strain SMI1, active compounds read low",1.02
same,normalized growth,"locus YGR252W, strain gcn5, active compounds read low",1
same,normalized growth,"locus YHR013C, strain ard1, active compounds read low",0.998
same,normalized growth,"locus YHR027C, strain rpn1, active compounds read low",0.978
same,normalized growth,"locus YHR030C, strain SLT2, active compounds read low",0.996 and 0.881
same,normalized growth,"locus YHR079C, strain IRE1 (second series), active compounds read low",1.01
same,normalized growth,"locus YHR079C, strain IRE1, active compounds read low",0.839 (active)
same,normalized growth,"locus YHR094C, strain hxt1, active compounds read low",0.997
same,normalized growth,"locus YHR129C, strain ARP1, active compounds read low",0.991
same,normalized growth,"locus YHR142W, strain chs7, active compounds read low",1.01
same,normalized growth,"locus YHR200W, strain rpn10, active compounds read low",1
same,normalized growth,"locus YIL066C, strain RNR3, active compounds read low",0.993
same,normalized growth,"locus YIL073C, strain SPO22, active compounds read low",1.09
same,normalized growth,"locus YIL125W, strain kgd1, active compounds read low",0.979
same,normalized growth,"locus YIR030C, strain dcg1, active compounds read low",1.01
same,normalized growth,"locus YJL092W, strain hpr5, active compounds read low",0.966
same,normalized growth,"locus YJL095W, strain BCK1 (second series), active compounds read low",0.998
same,normalized growth,"locus YJL095W, strain BCK1, active compounds read low",1 and 0.914
same,normalized growth,"locus YJL115W, strain asf1, active compounds read low",0.979
same,normalized growth,"locus YJL129C, strain trk1, active compounds read low",1
same,normalized growth,"locus YJL134W, strain LCB3, active compounds read low",0.993
same,normalized growth,"locus YJL154C, strain vps35, active compounds read low",0.976
same,normalized growth,"locus YJL164C, strain tpk1, active compounds read low",1.02
same,normalized growth,"locus YJL166W, strain qcr8, active compounds read low",1
same,normalized growth,"locus YJL168C, strain set2, active compounds read low",0.993
same,normalized growth,"locus YJL187C, strain SWE1 (second series), active compounds read low",1.01
same,normalized growth,"locus YJL187C, strain SWE1, active compounds read low",0.996
same,normalized growth,"locus YJR043C, strain POL32, active compounds read low",1.04
same,normalized growth,"locus YJR066W, strain TOR1, active compounds read low",0.841
